High-throughput results as filed in PubChem.
Hits are enriched below; roughly 3.4% of the tested compounds scored in any of these assays.
Wnt act: Wnt/beta-catenin pathway activators, primary screen, cell-based, plate reader, single point; Wnt/beta-catenin reporter cell assay, activator; activation, % at 9.35 µM; hit rate 1.2% among 300,000; AID 743398, 2014; in the data active = activation above about 30%, passing the limit was not always enough; inconclusive = no clear call, values can overlap the other calls;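 also: 0% = neutral control wells and 100% = positive control wells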
esBAF inh: Bmi1 luciferase reporter increase in mESCs, primary screen, esBAF inhibitor project, mouse ES cells, Bmi1 luciferase knock-in, single point | 24 h; 100% = twice the neutral-well signal | reporter increase, % at 12.5 µM | hit rate 2% among 350,000 | AID 602393, 2012; in the data active = activation above about 40%; inconclusive = no clear call, values can overlap the other calls;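 also: 0% = median of the plate's neutral control wells and 100% = double that signal; a rise in the Bmi1 reporter signal indicates esBAF inhibition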
miR122 inh: miR-122 Renilla sensor signal increase in Huh7, primary screen, miR-122 inhibitor project, cell-based, single point, plate reader. Huh7 miR-122 Renilla luciferase sensor, 48 h; neutral wells = 0, positive control = 100. activation (reporter increase), % at 12.5 µM. hit rate 0.3% among 340,000. AID 602342, 2012;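 active = mean replicate activation score at least 90 and every replicate individually at or above 90; inconclusive = only one of the two criteria met; inactive = neither criterion met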;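 also: higher luciferase means less miR-122 activity so hits act as miR-122 inhibitors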
MITF act: activators of MITF-driven TRPM1 promoter reporter, primary screen, cell-based, SK-MEL-5, luciferase, single point; SK-MEL-5 TRPM1-promoter luciferase, 24 h; % of positive control, neutral wells = 0; activation, % at 12.5 µM; hit rate 0.75% among 300,000;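 active = mean activation of at least 80% with every replicate also reaching 80%; inconclusive = mean reaches 80% but some replicate falls short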;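 also: 0% = neutral control wells and 100% = parthenolide positive control wells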
HIV Env fusion: inhibitors of HIV-1 Env-driven cell-cell fusion, primary screen, HeLa-JRFL effector, CEM21 target cells, luciferase; hit rate 1.1% among 360,000; AID 651610, 2012; inhibition, % at 12.3 µM;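 active = mean replicate inhibition score of at least 50 and every replicate individually at or above 50; inconclusive = only one of the two criteria met; inactive = mean below 50 and not all replicates reaching 50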;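 also: 0% = plate neutral controls and 100% = maraviroc near 300 nM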
Starred values were filed as active, the others as inactive; ? = inconclusive; / = not tested or not shown; [ ] = dose if it differs, or a comment.

SMILES | Wnt act | esBAF inh | miR122 inh | MITF act | HIV Env fusion
COc1ccc(Nc2nc(-c3cccs3)cs2)c(OC)c1 | / | 53* | 0 | / | -276
Nc1ccc(-c2nnn(Cc3ccccc3)n2)cc1 | 4 | 19 | / | / | -27
CN(C)C(=O)c1c(NC(=O)c2ccco2)sc2c1CCCCC2 | / | -9 | -2 | 11 | /
C[C@H]1CN([C@@H](C)CO)C(=O)c2cc(-c3ccc(C#N)cc3)cnc2O[C@@H]1CN(C)C(=O)CN(C)C | / | 0 | 0[16.7 µM] | / | 5[16.7 µM]
O=C(N/N=C/c1ccc(-n2ccnc2)cc1)c1cccs1 | 18 | -31 | 0 | 62 | 75*
O=C(Nc1ccc(Nc2ccccc2)cc1)c1ccccc1F | -1 | 52* | -5 | / | -60
COc1ccccc1/C=C/C(=O)Oc1cccc2cccnc12 | 62* | / | -1 | 14 | 10
O=C1C2C3CCC(C3)C2C(=O)N1c1ccc(OS(=O)(=O)c2ccccc2)cc1 (stereo unspecified) | 34* | / | / | 61 | -34
Cc1nc2c(-c3ccccc3)c(C)nn2c(N)c1-c1ccccc1 | / | / | 3 | 86* | /
O=C(CSc1ccccc1)Nc1ccc(-c2nc3ccccc3[nH]2)cc1 | 15 | / | / | 52 | /
CCOC(=O)C(=O)/C(C#N)=C/Nc1ccccc1 | -6 | -2 | -7 | -4 | /
O=C(Nc1ccc2c(c1)OCCO2)c1cccc(Cl)c1Cl | 15 | 88* | 2 | / | -93
COc1cc(/C=C2\Oc3cc(O)ccc3C2=O)ccc1O | 4 | 46* | -3 | 78 | /
O=C(N/N=C1\CCc2ccccc21)c1ccncc1 | 20 | / | / | 60 | -31
Cc1cc(C(=O)Nc2cccc3c2O[C@@H](CN(C)Cc2ccc4c(c2)OCO4)[C@@H](C)CN([C@H](C)CO)C3=O)n(C)n1 | / | -2 | 33[16.7 µM] | / | 18[16.7 µM]
N#C/C(=C\c1ccc(-c2nc3ccccc3s2)o1)C(N)=O | 44* | / | / | / | -24
c1ccc2oc(SCc3cn4ccsc4n3)nc2c1 | 66* | 31 | -3 | 50 | -173
C[C@@H]1CN([C@@H](C)CO)C(=O)Cc2cc(NC(=O)Nc3ccc(F)cc3)ccc2O[C@H]1CN(C)CC1CCCCC1 | / | -1 | -17[16.7 µM] | / | 5[16.7 µM]
CN(C)C(=O)C[C@@H]1C[C@H]2c3cc(NS(=O)(=O)c4ccccc4)ccc3O[C@H]2[C@H](CO)O1 | / | 3 | 5[16.7 µM] | / | /
CCc1sc(NC(C)=O)nc1-c1ccccc1 | / | 0 | 2 | 21 | -20
Cc1cccc(CC(C)NC(=O)c2cc(COc3ccc(F)cc3F)on2)n1 (stereo unspecified) | 8 | 42* | 1 | 15 | 1
OCCCCCN=c1cc(-c2ccccc2)oc2ccc(Cl)cc12 | / | 78* | 14 | 3 | /
Nc1c(C(=O)c2cccs2)oc2ccccc12 | / | 54* | -1 | / | -32
COc1ccc(C2CC(=O)c3ccccc3O2)cc1 (stereo unspecified) | 43* | 61* | -1 | 126* | -60
CNC[C@@H]1Oc2ccc(NS(=O)(=O)c3cn(C)cn3)cc2CC(=O)N([C@H](C)CO)C[C@@H]1C | / | -2 | -9[16.7 µM] | / | -6[16.7 µM]
SMILES | Wnt act | esBAF inh | miR122 inh | MITF act | HIV Env fusion
C[C@@H]1CN([C@H](C)CO)C(=O)c2cccc(NC(=O)Nc3ccc4c(c3)OCO4)c2O[C@H]1CN(C)S(=O)(=O)c1cccs1 | / | 47* | -3[16.7 µM] | / | /
Cc1cccc([C@@H]2[C@@H]3C(=O)N(Cc4ccccc4)C(=O)[C@@H]3[C@]3(Cc4ccccc4)C(=O)N(c4ccc(C(F)(F)F)cc4)C(=O)N23)c1 | -1 | 3 | / | 1 | 64*
O=C(CCCN1CCC(C(=O)c2ccc(F)cc2)CC1)c1ccc(F)cc1 | 1 | -2 | -2 | -1 | 16
COc1ccc(S(=O)(=O)NCc2ccccc2)cc1Br | -2 | -5 | 192* | / | 5
NC(=O)c1cc2ccc(O)cc2oc1=NCc1ccccc1 | -4 | 45* | -6 | 18 | /
COc1ccccc1C#Cc1cnc2c(c1)C(=O)N([C@@H](C)CO)C[C@@H](C)[C@@H](CN(C)C(=O)CC1CC1)O2 | / | -1 | 30[16.7 µM] | / | -9[16.7 µM]
Cc1ncsc1C(=O)Nc1nc2c(s1)CC(C)CC2 (stereo unspecified) | 32* | 11 | -9 | 54 | -171
CC(C)OC(=O)N(C)C[C@@H]1OCc2cn(nn2)CCCC(=O)N([C@H](C)CO)C[C@@H]1C | / | 2 | 1[16.7 µM] | / | 6[16.7 µM]
O=c1cc(-c2ccc(O)cc2)oc2ccccc12 | 3 | 58* | 3 | / | /
CC(=O)c1c(C)[nH]c(C(=O)OCc2ccc([N+](=O)[O-])cc2)c1C | 10 | 41* | -1 | 26 | 2
